PKM2 activator = qHTS Assay for Activators of Human Muscle isoform 2 Pyruvate Kinase; Pyruvate kinase PKM (Homo sapiens), P14618; purified PKM2, Kinase-Glo ATP luminescence, activation; response scale: 0% is enzyme alone, no compound; Potency, µM (highest dose often 57.5 µM), for the others: at the top dose activation, usual class: activators; 260,000 tested, 0.34% active; AID 1631, 2009; also: % is scaled to controls: 0 for no effect and ±100 for the full control effect; nearly all actives have a fitted effect of over 55% in size
Target sequence (P14618 whole entry, looked up, canonical isoform): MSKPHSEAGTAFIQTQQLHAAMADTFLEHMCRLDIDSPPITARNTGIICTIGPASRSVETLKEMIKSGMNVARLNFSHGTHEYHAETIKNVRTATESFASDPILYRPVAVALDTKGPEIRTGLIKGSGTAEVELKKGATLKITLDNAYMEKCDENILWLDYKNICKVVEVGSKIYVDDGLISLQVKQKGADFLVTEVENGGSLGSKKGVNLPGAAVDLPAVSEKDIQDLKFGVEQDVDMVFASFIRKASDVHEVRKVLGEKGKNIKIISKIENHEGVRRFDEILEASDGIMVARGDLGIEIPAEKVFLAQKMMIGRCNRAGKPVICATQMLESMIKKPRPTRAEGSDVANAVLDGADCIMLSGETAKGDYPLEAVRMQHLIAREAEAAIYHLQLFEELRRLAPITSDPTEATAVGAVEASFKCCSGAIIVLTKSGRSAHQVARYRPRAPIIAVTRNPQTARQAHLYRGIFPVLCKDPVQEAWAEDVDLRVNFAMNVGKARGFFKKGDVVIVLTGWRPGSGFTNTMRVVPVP
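Purified hPK-M2 (>95%) run at intermediate activity with 0.1 mM ADP and 0.5 mM PEP in 50 mM imidazole pH 7.2, KCl, MgCl2; 1 h room temperature. ATP formed read by Kinase-Glo luminescence; normalized to uninhibited and no-enzyme controls.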
Tb PFK inh = qHTS Assay to Find Inhibitors of T. brucei phosphofructokinase; T. brucei PFK, ADP-Glo luminescence; Potency, µM (highest dose often 57.5 µM), for inactives: at the highest dose activity, negative = inhibition, usual class: inhibitors; 330,000 tested, 0.17% active;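 also: 0% = uninhibited 1x PFK enzyme wells and -100% = no-enzyme wells; nearly all actives have a fitted effect of over 60% in size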
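ADP-Glo luminescence quantified ADP after 45 min at room temperature, with 1.25 nM T. brucei PFK, 0.1 mM ATP and 0.5 mM fructose-6-phosphate in pH 8.0 TEA buffer. qHTS titrations up to 57 µM; curves classified by quality.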
Rango complex inh = qHTS Assay for Inhibitors of Rango (Ran-regulated importin-beta cargo) - Importin beta complex formation; Importin subunit beta-1 (Homo sapiens), Q14974; Rango CFP/YFP FRET sensor + importin beta, 45 min; Potency, µM (series often up to 92.2 µM), inactives show at the top dose inhibition of complex formation; 340,000 tested, 0.031% active; calls by dose curve;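 also: 0% = DMSO wells and 100% = buffer wells lacking importin beta; nearly all actives have a fitted effect of over 15% in size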
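Inhibition scored from the CFP 486 nm/YFP 530 nm FRET ratio 45 min after adding 0.125 microM importin beta to 50 nM Rango biosensor preincubated 5 min with compound (room temperature, PBS with DTT, Tween-20, BSA). No-importin wells as positive control.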
Tb PGK inh = qHTS Assay to Find Inhibitors of Phosphoglycerate Kinase; Phosphoglycerate kinase, glycosomal (Trypanosoma brucei brucei), P07378; 380,000 tested, 0.043% active; Potency, µM (doses to about 57.5 µM), for the others: at the highest dose activity change, negative = inhibition, actives largely listed as inhibitors; PGK/GAPDH coupled, Kinase-Glo luminescence, 60 min; also: % is scaled to controls: 0 for no effect and ±100 for the full control effect; nearly all actives have a fitted effect of over 60% in size
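Luminescent ATP detection (Kinase-Glo Plus) follows a 60-minute room-temperature incubation, with wells lacking PGK as controls. Buffer: 100 mM TEA (pH 7.6), 5 mM MgCl2, 0.01% Tween-20. Coupling enzyme GAPDH (100 nM final) supplies unstable 1,3-BPG in-well.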
ELG1 DNA repair = qHTS screen for small molecules that inhibit ELG1-dependent DNA repair in human embryonic kidney (HEK293T) cells expressing luciferase-tagged ELG1; HEK293T ELG1-luciferase reporter, luminescence, 16 h; DNA damage induced by 5-fluorouridine; 330,000 tested, 2.3% active; Potency, µM (doses to about 46.1 µM), for inactives: at the highest dose activity change, negative = inhibition, actives largely listed as inhibitors; also: % is scaled to controls: 0 for no effect and ±100 for the full control effect; nearly all actives have a fitted effect of over 55% in size
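Step one: seed 2,000 cells per well. Step two: pin-transfer compound or DMSO alongside 5-fluorouridine. Step three: incubate 16 hr, 37 °C, 5% CO2. Step four: add ONE-Glo, wait 30 min, read luminescence.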
Rango dissoc inh = qHTS Assay for Inhibitors of RanGTP induced Rango (Ran-regulated importin-beta cargo) - Importin beta complex dissociation; Potency, µM (highest dose often 46.1 µM), for inactives: top-dose activity change, negative = inhibition; Snurportin-1 (Homo sapiens) + GTP-binding nuclear protein Ran (Homo sapiens) + Importin …; Biochemical FRET Rango-importin beta, RanGTP-induced dissociation; AID 540253, 2011; 340,000 tested, 0.071% active; calls by dose curve; also: % of control where 0% means no effect; nearly all actives have a fitted effect of over 45% in size
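Rango/importin beta premix (0.1/0.25 uM final), PBS + 1 mM DTT + 0.02% Tween-20 + 0.1% BSA; cpd 5 min RT; FRET pre-read; + RanGTP-RCC1 (0.6 uM Ran, 2 mM GTP, 0.2 uM RCC1); 45 min RT; FRET post-read, ex 430, em 486/530 nm.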
Numbers without * were called inactive; i = inactive; ? = inconclusive; nt = not tested or not shown. A selection: hits, their analogues and other compounds. The true share with any hit is near 2.4%. Unless noted, calls follow the shape of the dose curve; as a rule, active = well fitted curve in the direction sought with a large enough effect; inconclusive = small, poorly fitted or top-dose-only effect, or another doubt; inactive = no such curve, though single readings can be large; an effect the other way counts as inactive or inconclusive. Potency is read from the fitted curve at half-maximal effect.

SMILES	PKM2 activator	Tb PFK inh	Rango complex inh	Tb PGK inh	ELG1 DNA repair	Rango dissoc inh
COc1ccc(-c2cc(C(F)(F)F)n3ncc(C(=O)N4CCc5ccccc5C4)c3n2)cc1	1%	-3%	?	-3%	12µM*	2%
COc1ccc(OC)c(-c2csc(NC(=O)Cc3ccccc3)n2)c1	nt	-4%	-5%	i	-24%	-12%
CN(c1ccccc1)S(=O)(=O)c1cccc(C(=O)Nc2nccs2)c1	-1%	-3%	0%	-5%	-13%	-3%
CCN(CC)C(=O)C1=C(C)N(Cc2ccccc2)C(=O)C(CC(=O)NCCN2CCOCC2)C1 (stereo not drawn)	nt	nt	nt	i	nt	nt
CCN(CC)CCCN(Cc1cc2cc(OC)c(OC)cc2[nH]c1=O)C(=O)Nc1ccccc1	0%	-2%	-1%	i	?	0%
CC(=O)Nc1ccc(C(=O)OCC(=O)N2CCC(Cc3ccccc3)CC2)cc1	nt	4%	-3%	i	6.5µM*	-13%
CC(=O)Nc1ccc(Nc2nnc(-c3ccc(C)c(S(=O)(=O)NCC4CCCO4)c3)c3ccccc23)cc1 (stereo not drawn)	0%	1%	-7%	1%	21µM*	?
O=C(CN1C(=O)C(=O)c2ccccc21)NCCc1ccccc1	32µM*	-3%	-3%	0%	24%	-22%
O=C(CSc1nnc(-c2ccncc2)s1)Nc1ccccc1	4µM*	0%	-5%	-1%	-4%	1%
O=C(C1CCC(Cn2c(=S)[nH]c3ccccc3c2=O)CC1)N1CCN(c2ccccn2)CC1 (stereo not drawn)	2%	1%	1%	-8%	5.2µM*	-17%
O=C(CSc1ccccn1)N/N=C/c1cc([N+](=O)[O-])ccc1O	-6%	-9%	-4%	-4%	16µM*	-4%
O=c1ccc(Oc2nc(N3CCOCC3)nc(N3CCOCC3)n2)nn1-c1ccccc1	-22%	-3%	2%	0%	13µM*	0%
O=C(NNc1ccccc1Br)C(O)(c1cccc(C(F)(F)F)c1)c1cccc(C(F)(F)F)c1	9%	-7%	3%	i	?	-10%
O=c1c2ccccc2ncn1-c1ccc(Cl)cc1[N+](=O)[O-]	-9%	-3%	1%	-7%	13%	11%
COc1ccccc1N1CCN(C(=O)CSc2nc3ccccc3nc2N2CCC(C)CC2)CC1	0%	-3%	-3%	-7%	26µM*	2%
Cc1ccc(NC(=O)c2cc(CC(C)C)nc3ccccc23)cc1	-1%	-3%	1%	8%	21µM*	-12%
N/C(=N\OC(=O)/C=C/c1ccccc1)c1ccccn1	-30%	-10%	-1%	?	?	-1%
Nc1ccc(Sc2ccc([N+](=O)[O-])cc2)cc1	1%	4%	2%	-6%	6%	27%
O=C(Nc1ccc(N2CCN(C(=O)c3ccco3)CC2)c(Cl)c1)c1cc2ccccc2o1	-3%	1%	-1%	-4%	5.2µM*	-7%
Cc1ccc(Cn2nnc3c(=O)[nH]c(C4CCN(S(=O)(=O)Cc5ccccc5)CC4)nc32)cc1	4%	0%	0%	-10%	15µM*	-2%
CCOc1ccc(S(=O)(=O)N2CCN(Cc3nc4ccc(C)cc4o3)CC2)cc1	nt	nt	nt	-2%	nt	nt

Source: PubChem BioAssay
